# Laboratory results reported in PubChem BioAssay (NCI).
# Compounds without any hit were thinned out: in the full panel of roughly 79,000, 15% have a hit. Active and inactive are the calls of the source. No stated cut-off is given here; in the data, active means growth inhibition above about 70%; inactive means the rest.
# Test: NCI Yeast Anticancer Drug Screen. Data for the CLN2oe strain (AID 163);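 further: 0% = growth of vehicle-only control cultures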
# Conditions: S. cerevisiae CLN2oe strain, active compounds read high
# Method: Growth inhibition of yeast strains with defined genetic alterations is measured as a screen for potential anti-cancer activity. Selected strains with alterations in DNA damage repair or cell cycle control were exposed to compounds and growth inhibition was measured relative to vehicle treated controls. The strain used in this assay is CLN2oe
Structure (SMILES),growth inhibition (at 1.2 µM),growth inhibition (at 3.7 µM),growth inhibition (at 11.0 µM),growth inhibition (at 33.0 µM),growth inhibition (at 100.0 µM)
N#CCC(=O)N/N=C(\c1ccccc1)C(c1ccccc1)C1(O)C(=O)Nc2c(Cl)ccc(Cl)c21 (stereo not given),-1% (inactive),-2% (inactive),-2% (inactive),-8% (inactive),-11% (inactive)
COc1ccc(-c2cc(-c3cc(C)cc(Cl)c3O)nc3[nH]c(=S)[nH]c(=S)c23)cc1,-2% (inactive),-2% (inactive),-3% (inactive),-5% (inactive),87% (active)
[N-]=[N+]=NC1(c2ccccc2)C(=O)Nc2ccccc2C1=O (stereo not given),-5% (inactive),-5% (inactive),3% (inactive),35% (inactive),61% (inactive)
COC(=O)C(Cl)(Cl)N=Nc1c(Cl)cc(Cl)c(C)c1Cl,36% (inactive),22% (inactive),97% (active),99% (active),99% (active)
COC(=N)c1ccc(O)c(C)c1,-2% (inactive),3% (inactive),0% (inactive),-3% (inactive),-6% (inactive)
ClCCCOc1c(Cl)cc(Cl)cc1Cl,1% (inactive),0% (inactive),0% (inactive),1% (inactive),5% (inactive)
COc1cc([C@@H]2c3cc4c(cc3[C@@H](NC(=O)NO)[C@H]3COC(=O)[C@H]23)OCO4)cc(OC)c1O,-2% (inactive),-7% (inactive),-1% (inactive),-12% (inactive),0% (inactive)
CC(=O)Oc1ccc2c(c1)Cc1cc(N3C(=O)C=CC3=O)ccc1-2,1% (inactive),12% (inactive),35% (inactive),92% (active),96% (active)
